# Reference: PubChem BioAssay
# Records with an inconclusive call do not appear. Calls of active or inactive are those of the source. Unless noted, the rule behind the calls is not given here.
# Legend:
# [1] = reducers of polyQ inclusions in PC12 cells, cell-based, NGF-treated PC12, GFPQ80 (AID 1614); conditions: PC12 NGF-treated GFP-polyQ80 inclusion reduction;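 note: lower means fewer inclusions and 0 means no inclusions at all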
# [2] = circadian clock period modulators, cell-based, LOPAC library, luminescence reporter (AID 2774); conditions: circadian reporter cells, at 7 µM, actives lie on both sides;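 note: values are relative to mean of DMSO wells on each plate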
# [3] = Cy5 fluorescence quenching or enhancement artefacts, artefact control for HCV NS3 helicase inhibitor project, biochemical, LOPAC1280 (AID 687037); conditions: Cy5-DNA-NS3h complex fluorescence interference counterscreen
# [4] = phospholipid biosynthesis inhibitors in animal cells, primary screen, cell-based, LOPAC library, screen 4 (AID 1347384); conditions: phospholipid biosynthesis inhibition screen, at 10 µM
# [5] = molecular target: ATP-dependent translocase ABCB1 (Homo sapiens) (UniProt P08183); experiment: MDR1 (ABCB1) efflux transporter inhibition, cell-based (AID 377; in the data active = fluorescence slope change above about 50%); conditions: MDR1-expressing cells, fluorescent substrate accumulation slope; stronger effect = higher value; concentration not given here
# [6] = tested on: Neuropilin-2 / VEGF-C interaction (human); experiment: inhibitors of NRP2–VEGF-C binding, biochemical, microplate binding format, z-score (AID 743281); conditions: microplate NRP2/VEGF-C binding assay; stronger effect = lower value
# [7] = growth inhibition of DIPG glioma cells, dose response, cell-based, SU-DIPG-XVII, MIPE5.0, CellTiter-Glo, qHTS (AID 1347060; cut-off not given, nearly all actives have AC50 up to about 26 µM); conditions: SU-DIPG-XVII viability, CellTiter-Glo ATP luminescence
# [8] = growth inhibition of DIPG glioma cells, dose response, cell-based, JHH-DIPG-1, MIPE4.0, CellTiter-Glo, qHTS (AID 1347062; cut-off not given, nearly all actives have AC50 up to about 27 µM); conditions: JHH-DIPG-1 viability, CellTiter-Glo ATP luminescence
# [9] = growth inhibition of DIPG glioma cells, dose response, cell-based, SU-DIPG-XIII, MIPE5.0, CellTiter-Glo, qHTS (AID 1347064; cut-off not given, nearly all actives have AC50 up to about 23 µM); conditions: SU-DIPG-XIII viability, CellTiter-Glo ATP luminescence
# [10] = viability loss in pontine glioma line – cell-based, SU-DIPG-XXV, MIPE5.0, CellTiter-Glo, qHTS, dose response (AID 1347065; cut-off not given, nearly all actives have AC50 up to about 26 µM;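 note: cells exposed to compound for 48 hours before ATP readout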); conditions: CellTiter-Glo ATP luminescence
# [11] = SU-DIPG-VI glioma cell viability, MIPE4.0 library, CellTiter-Glo luminescence, qHTS (AID 1347066; cut-off not given, nearly all actives have AC50 up to about 30 µM;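 note: cells exposed to compound for 48 hours before readout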); conditions: CellTiter-Glo ATP luminescence
# [12] = JHH-DIPG-1 glioma cell viability, MIPE5.0 library, CellTiter-Glo luminescence, qHTS (AID 1347067; cut-off not given, nearly all actives have AC50 up to about 26 µM;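 note: cells exposed to compound for 48 hours before readout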); conditions: JHH-DIPG-1 glioma viability, CellTiter-Glo ATP luminescence
# [13] = SU-DIPG-XXV glioma cell viability, MIPE5.0 library, qHTS (AID 1347068; cut-off not given, nearly all actives have IC50 up to about 30 µM)
# [14] = growth inhibition of DIPG glioma cells, dose response, cell-based, SU-DIPG-XIII, MIPE4.0, CellTiter-Glo, qHTS (AID 1347061; cut-off not given, nearly all actives have AC50 up to about 37 µM;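 note: cells exposed to compound for 48 hours before readout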); conditions: SU-DIPG-XIII viability, CellTiter-Glo ATP luminescence
# [15] = growth inhibition of DIPG glioma cells, dose response, cell-based, SU-DIPG-IV, MIPE4.0, CellTiter-Glo, qHTS (AID 1347063; cut-off not given, nearly all actives have AC50 up to about 30 µM;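 note: compound exposure lasted 48 hours before the viability readout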); conditions: SU-DIPG-IV viability, CellTiter-Glo ATP luminescence
# Sequence of ATP-dependent translocase ABCB1 (Homo sapiens) (P08183 whole entry, looked up): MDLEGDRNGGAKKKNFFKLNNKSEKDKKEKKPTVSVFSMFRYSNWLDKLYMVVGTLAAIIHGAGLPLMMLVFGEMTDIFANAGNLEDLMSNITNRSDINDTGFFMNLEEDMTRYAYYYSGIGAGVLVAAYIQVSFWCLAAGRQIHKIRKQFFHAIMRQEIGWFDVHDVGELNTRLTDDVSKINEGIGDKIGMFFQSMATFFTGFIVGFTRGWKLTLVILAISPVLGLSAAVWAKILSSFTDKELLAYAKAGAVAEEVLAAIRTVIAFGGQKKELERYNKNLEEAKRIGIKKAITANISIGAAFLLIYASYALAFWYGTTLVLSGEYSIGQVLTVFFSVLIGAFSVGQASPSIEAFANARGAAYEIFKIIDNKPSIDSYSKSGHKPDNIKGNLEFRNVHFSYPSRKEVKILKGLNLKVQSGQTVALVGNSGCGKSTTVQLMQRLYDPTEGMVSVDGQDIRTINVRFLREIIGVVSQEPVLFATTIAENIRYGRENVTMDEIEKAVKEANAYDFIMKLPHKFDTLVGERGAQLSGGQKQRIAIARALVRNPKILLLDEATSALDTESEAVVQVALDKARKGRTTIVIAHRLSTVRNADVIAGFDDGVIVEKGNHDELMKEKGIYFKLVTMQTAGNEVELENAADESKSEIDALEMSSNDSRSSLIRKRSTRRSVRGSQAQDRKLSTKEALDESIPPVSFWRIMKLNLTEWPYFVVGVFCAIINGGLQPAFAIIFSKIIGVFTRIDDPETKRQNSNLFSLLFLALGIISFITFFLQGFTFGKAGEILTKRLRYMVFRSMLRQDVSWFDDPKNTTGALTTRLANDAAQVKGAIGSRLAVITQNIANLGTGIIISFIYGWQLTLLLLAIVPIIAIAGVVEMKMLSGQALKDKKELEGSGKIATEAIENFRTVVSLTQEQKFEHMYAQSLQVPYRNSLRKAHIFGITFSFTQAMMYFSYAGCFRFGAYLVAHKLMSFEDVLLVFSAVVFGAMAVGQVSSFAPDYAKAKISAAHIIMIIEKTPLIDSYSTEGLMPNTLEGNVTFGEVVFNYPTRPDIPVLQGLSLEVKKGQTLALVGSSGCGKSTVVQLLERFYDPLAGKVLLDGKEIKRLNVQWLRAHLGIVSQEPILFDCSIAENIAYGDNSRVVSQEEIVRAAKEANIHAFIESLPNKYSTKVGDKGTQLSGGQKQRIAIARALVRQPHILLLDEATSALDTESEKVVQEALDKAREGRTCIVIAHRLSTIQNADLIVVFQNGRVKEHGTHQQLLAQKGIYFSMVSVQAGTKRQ
smiles,measurement,setting,value
CN(C)C(=O)Oc1ccc[n+](C)c1,inclusion score,[1],2
same,period change,[2],0.015 h (inactive)
same,fluorescence ratio (interference),[3],1 (inactive)
same,outcome,[4],inactive
CC(N=C(NC#N)Nc1ccncc1)C(C)(C)C (stereo not given),fluorescence slope change,[5],190% (active)
same,period change,[2],0.07 h (inactive)
same,fluorescence ratio (interference),[3],1 (inactive)
same,z-score,[6],-0.52 (inactive)
same,outcome,[4],inactive
Cc1ccc(S(=O)(=O)NC(=O)NN2CCCCCC2)cc1,fluorescence slope change,[5],5.1% (inactive)
same,inclusion score,[1],2
same,period change,[2],0.08 h (inactive)
same,fluorescence ratio (interference),[3],1 (inactive)
same,outcome,[4],inactive
Nc1nc(N)c2nc(-c3ccccc3)c(N)nc2n1,period change,[2],0.185 h (inactive)
same,fluorescence ratio (interference),[3],1 (inactive)
same,outcome,[4],inactive
O=C1NC(=O)C(c2ccccc2)(c2ccccc2)N1,inclusion score,[1],2
same,period change,[2],0.02 h (inactive)
same,fluorescence ratio (interference),[3],1 (inactive)
same,outcome,[4],inactive
OC(CCN1CCCC1)(c1ccccc1)C1CCCCC1 (stereo not given),fluorescence slope change,[5],70.5% (active)
same,inclusion score,[1],2
C=C(CC)C(=O)c1ccc(OCC(=O)O)c(Cl)c1Cl,fluorescence slope change,[5],85.9% (active)
CC(CN1c2ccccc2Sc2ccccc21)N(C)C (stereo not given),period change,[2],0.14 h (inactive)
same,fluorescence ratio (interference),[3],1 (inactive)
same,outcome,[4],inactive
CN(C)CCOC(C)(c1ccccc1)c1ccccn1 (stereo not given),inclusion score,[1],2
same,period change,[2],0.205 h (inactive)
same,fluorescence ratio (interference),[3],1.1 (inactive)
same,z-score,[6],-0.0183 (inactive)
same,outcome,[4],inactive
CN(C)CCC[C@@]1(c2ccc(F)cc2)OCc2cc(C#N)ccc21,z-score,[6],0.314 (inactive)
NC(=O)N1c2ccccc2C=Cc2ccccc21,inclusion score,[1],2
same,period change,[2],0.01 h (inactive)
same,fluorescence ratio (interference),[3],1 (inactive)
same,outcome,[4],inactive
NS(=O)(=O)c1cc2c(cc1C(F)(F)F)NCNS2(=O)=O,inclusion score,[1],2
CC(C)NCC(O)c1cc(O)cc(O)c1 (stereo not given),fluorescence slope change,[5],14.9% (inactive)
same,inclusion score,[1],2
same,period change,[2],-0.17 h (inactive)
same,fluorescence ratio (interference),[3],0.9 (inactive)
same,outcome,[4],inactive
OCCN1CCN(CCCN2c3ccccc3Sc3ccc(Cl)cc32)CC1,fluorescence slope change,[5],181% (active)
same,period change,[2],-0.035 h (inactive)
same,fluorescence ratio (interference),[3],1 (inactive)
same,outcome,[4],inactive
CCCCNC(=O)NS(=O)(=O)c1ccc(C)cc1,inclusion score,[1],2
same,period change,[2],0 h (inactive)
same,fluorescence ratio (interference),[3],1 (inactive)
same,outcome,[4],inactive
CC[N+](C)(C)c1cccc(O)c1,fluorescence slope change,[5],82.5% (active)
same,inclusion score,[1],2
same,period change,[2],0.07 h (inactive)
same,fluorescence ratio (interference),[3],1 (inactive)
same,outcome,[4],inactive
CC(C)(C)NCC(O)c1cc(O)cc(O)c1 (stereo not given),fluorescence slope change,[5],23.2% (inactive)
same,inclusion score,[1],2
same,period change,[2],0.03 h (inactive)
same,fluorescence ratio (interference),[3],1 (inactive)
same,outcome,[4],inactive
CC(=O)Nc1nnc(S(N)(=O)=O)s1,inclusion score,[1],2
same,period change,[2],0.15 h (inactive)
same,fluorescence ratio (interference),[3],1 (inactive)
same,outcome,[4],inactive
Cc1ccc(Cl)c(Nc2ccccc2C(=O)O)c1Cl,fluorescence slope change,[5],27.6% (inactive)
same,inclusion score,[1],2
same,period change,[2],0.13 h (inactive)
same,fluorescence ratio (interference),[3],1 (inactive)
same,outcome,[4],inactive
CCN(CC)CCNC(=O)c1ccc(N)cc1,inclusion score,[1],2
same,period change,[2],0.185 h (inactive)
same,fluorescence ratio (interference),[3],1 (inactive)
same,outcome,[4],inactive
CSc1ccc2c(c1)N(CCC1CCCCN1C)c1ccccc1S2 (stereo not given),period change,[2],-0.225 h (inactive)
same,fluorescence ratio (interference),[3],0.9 (inactive)
same,outcome,[4],inactive
Cc1nc2ccccn2c(=O)c1CCN1CCC(C(=O)c2ccc(F)cc2)CC1,period change,[2],-0.415 h (inactive)
same,fluorescence ratio (interference),[3],1 (inactive)
same,z-score,[6],-1.94 (inactive)
same,outcome,[4],inactive
CC(C)[N+](C)(CCOC(=O)C1c2ccccc2Oc2ccccc21)C(C)C,fluorescence slope change,[5],80.1% (active)
same,inclusion score,[1],2
same,period change,[2],0.06 h (inactive)
same,fluorescence ratio (interference),[3],1 (inactive)
same,outcome,[4],inactive
CC(=O)CCCCn1c(=O)c2c(ncn2C)n(C)c1=O,fluorescence slope change,[5],121% (active)
same,inclusion score,[1],2
same,period change,[2],0.02 h (inactive)
same,fluorescence ratio (interference),[3],1 (inactive)
same,z-score,[6],-0.728 (inactive)
same,outcome,[4],inactive
CCN(CC)CCOC(=O)c1ccc(N)cc1,inclusion score,[1],1.5
same,period change,[2],-0.065 h (inactive)
same,fluorescence ratio (interference),[3],1 (inactive)
same,outcome,[4],inactive
Nc1ccc(S(=O)(=O)c2ccc(N)cc2)cc1,inclusion score,[1],2
C[C@]12CCC(=O)C=C1CC[C@@H]1[C@@H]2[C@@H](O)C[C@@]2(C)[C@H]1CC[C@]2(O)C(=O)CO,period change,[2],-0.16 h (inactive)
same,fluorescence ratio (interference),[3],1 (inactive)
same,outcome,[7],inactive
same,outcome,[8],inactive
same,outcome,[9],inactive
same,outcome,[10],inactive
same,outcome,[11],inactive
same,outcome,[12],inactive
same,outcome,[13],inactive
same,outcome,[4],inactive
C[C@]12C=CC(=O)C=C1CC[C@@H]1[C@@H]2C(=O)C[C@@]2(C)[C@H]1CC[C@]2(O)C(=O)CO,outcome,[7],inactive
same,outcome,[14],inactive
same,outcome,[8],inactive
same,outcome,[15],inactive
same,outcome,[9],inactive
same,outcome,[10],inactive
same,outcome,[11],inactive
same,outcome,[12],inactive
same,outcome,[13],inactive
C[C@]12CCC(=O)C=C1CC[C@@H]1[C@@H]2C(=O)C[C@@]2(C)[C@H]1CC[C@]2(O)C(=O)CO,fluorescence slope change,[5],29.4% (inactive)
same,period change,[2],-0.215 h (inactive)
same,fluorescence ratio (interference),[3],1 (inactive)
same,z-score,[6],0.291 (inactive)
same,outcome,[4],inactive
COc1ccc2cc(CCC(C)=O)ccc2c1,inclusion score,[1],2
CC(C)Oc1ccc2c(=O)c(-c3ccccc3)coc2c1,z-score,[6],0.0143 (inactive)
same,outcome,[7],inactive
same,outcome,[14],inactive
same,outcome,[8],inactive
same,outcome,[15],inactive
same,outcome,[11],inactive
same,outcome,[12],inactive
same,outcome,[13],inactive
